Results reported in article PMC7862700, “An all-to-all approach to the identification of sequence-specific readers for epigenetic DNA modifications on cytosine”.

Assays:
Experiment in all cases: DAPPL (digital affinity profiling via proximity ligation, sequencing); 10 mM Tris-HCl pH 7.5, 50 mM NaCl, 1 mM DTT, 4% glycerol, room temperature, 30 min; GST-TFs on glutathione beads, 16-mer random dsDNA library, 0.1% formaldehyde crosslink after washing; high values mean tight binding
Conditions in all cases: protein: recombinant; tags: N-terminal GST; dsDNA, one strand shown
[1] = molecular target: T1, ELK1 (Homo sapiens, UniProt P19419 1-428)
T1 sequence: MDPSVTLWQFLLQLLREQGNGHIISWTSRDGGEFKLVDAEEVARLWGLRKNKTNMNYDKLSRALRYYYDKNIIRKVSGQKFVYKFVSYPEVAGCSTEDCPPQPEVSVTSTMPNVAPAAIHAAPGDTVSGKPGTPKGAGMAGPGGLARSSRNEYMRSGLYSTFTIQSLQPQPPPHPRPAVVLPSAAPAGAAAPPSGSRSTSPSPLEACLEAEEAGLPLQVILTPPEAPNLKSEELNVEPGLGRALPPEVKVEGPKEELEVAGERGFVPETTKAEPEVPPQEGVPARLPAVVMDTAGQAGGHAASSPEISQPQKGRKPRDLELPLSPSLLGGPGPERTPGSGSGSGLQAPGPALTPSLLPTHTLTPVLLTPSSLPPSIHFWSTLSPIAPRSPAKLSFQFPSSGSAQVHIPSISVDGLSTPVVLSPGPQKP
Outline: (§1)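 A tag-only sample was pooled with DNA-barcoded human transcription factors that had been expressed in yeast as GST fusions and captured on glutathione beads. The pools were incubated for 30 min at room temperature with 200 nmole of a random double-stranded 16-mer DNA library in Tris/NaCl/DTT/glycerol buffer, then washed, crosslinked with 0.1% formaldehyde, proximity-ligated (BsaI/T4 ligase, 1 h, 37 °C), PCR-amplified and sequenced on an Illumina NextSeq500. Binding signal is each hexamer's read frequency for a factor divided by its frequency for the tag-only sample.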

[2] = molecular target: T2, GABPA (Homo sapiens, UniProt Q06546 1-454)
T2 sequence: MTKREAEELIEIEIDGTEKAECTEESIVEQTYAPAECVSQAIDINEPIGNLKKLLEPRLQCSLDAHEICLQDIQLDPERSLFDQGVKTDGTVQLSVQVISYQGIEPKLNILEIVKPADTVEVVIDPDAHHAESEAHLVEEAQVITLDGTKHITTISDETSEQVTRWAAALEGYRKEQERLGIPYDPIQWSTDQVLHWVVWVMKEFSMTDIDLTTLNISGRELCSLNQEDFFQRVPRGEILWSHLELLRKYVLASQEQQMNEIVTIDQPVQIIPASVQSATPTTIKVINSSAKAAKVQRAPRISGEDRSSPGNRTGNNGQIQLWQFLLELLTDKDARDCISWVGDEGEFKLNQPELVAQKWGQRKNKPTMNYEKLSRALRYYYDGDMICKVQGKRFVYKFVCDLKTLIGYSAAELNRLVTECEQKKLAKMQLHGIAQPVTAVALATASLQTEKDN
Outline: as §1

[3] = molecular target: SPI1 (Homo sapiens, UniProt P17947 1-270)
Outline: as §1

[4] = molecular target: T3, ELK3 (Homo sapiens, UniProt P41970 1-407)
T3 sequence: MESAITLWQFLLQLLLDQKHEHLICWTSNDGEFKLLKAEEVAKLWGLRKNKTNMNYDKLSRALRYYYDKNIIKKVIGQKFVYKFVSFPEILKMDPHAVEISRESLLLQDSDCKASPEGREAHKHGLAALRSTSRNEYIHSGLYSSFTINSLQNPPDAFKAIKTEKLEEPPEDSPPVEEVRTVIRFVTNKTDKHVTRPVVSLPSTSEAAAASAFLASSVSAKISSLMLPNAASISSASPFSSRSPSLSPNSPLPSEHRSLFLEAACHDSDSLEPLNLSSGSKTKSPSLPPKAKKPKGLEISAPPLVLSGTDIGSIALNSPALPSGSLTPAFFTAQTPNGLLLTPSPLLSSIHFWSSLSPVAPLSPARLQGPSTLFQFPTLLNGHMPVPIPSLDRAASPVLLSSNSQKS
Outline: as §1

[5] = molecular target: T4, SPIC (Homo sapiens, UniProt Q8N5J4 1-248)
T4 sequence: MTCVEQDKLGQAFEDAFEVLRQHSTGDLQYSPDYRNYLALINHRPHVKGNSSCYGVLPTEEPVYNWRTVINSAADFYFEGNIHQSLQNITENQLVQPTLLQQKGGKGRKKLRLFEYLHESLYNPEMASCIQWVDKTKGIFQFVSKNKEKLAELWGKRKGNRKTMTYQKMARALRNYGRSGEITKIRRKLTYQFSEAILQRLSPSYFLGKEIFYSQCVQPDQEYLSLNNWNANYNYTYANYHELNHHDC
Outline: as §1

[6] = molecular target: ELF4 (Homo sapiens, UniProt Q99607 1-663)
Chain of ELF4 (Q99607 whole entry): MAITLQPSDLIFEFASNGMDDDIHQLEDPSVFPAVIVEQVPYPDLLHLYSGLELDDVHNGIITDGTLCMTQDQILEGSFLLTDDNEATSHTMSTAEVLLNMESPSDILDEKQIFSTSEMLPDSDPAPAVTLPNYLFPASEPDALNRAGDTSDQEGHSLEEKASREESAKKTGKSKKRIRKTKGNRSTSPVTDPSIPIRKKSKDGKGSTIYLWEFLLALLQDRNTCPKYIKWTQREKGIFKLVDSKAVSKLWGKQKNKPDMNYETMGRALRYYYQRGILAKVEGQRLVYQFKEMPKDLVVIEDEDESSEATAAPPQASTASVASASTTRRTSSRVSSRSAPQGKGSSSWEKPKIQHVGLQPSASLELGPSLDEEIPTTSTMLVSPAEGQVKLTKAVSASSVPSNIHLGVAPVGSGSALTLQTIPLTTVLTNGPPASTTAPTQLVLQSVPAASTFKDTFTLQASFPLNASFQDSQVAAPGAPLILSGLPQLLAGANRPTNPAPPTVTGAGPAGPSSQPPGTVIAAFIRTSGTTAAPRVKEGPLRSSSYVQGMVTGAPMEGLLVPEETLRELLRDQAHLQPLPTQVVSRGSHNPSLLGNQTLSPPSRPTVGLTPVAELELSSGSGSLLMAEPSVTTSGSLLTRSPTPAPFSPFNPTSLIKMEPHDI
Outline: as §1

[7] = molecular target: T5, ETV2 (Homo sapiens, UniProt O00321 1-342)
T5 sequence: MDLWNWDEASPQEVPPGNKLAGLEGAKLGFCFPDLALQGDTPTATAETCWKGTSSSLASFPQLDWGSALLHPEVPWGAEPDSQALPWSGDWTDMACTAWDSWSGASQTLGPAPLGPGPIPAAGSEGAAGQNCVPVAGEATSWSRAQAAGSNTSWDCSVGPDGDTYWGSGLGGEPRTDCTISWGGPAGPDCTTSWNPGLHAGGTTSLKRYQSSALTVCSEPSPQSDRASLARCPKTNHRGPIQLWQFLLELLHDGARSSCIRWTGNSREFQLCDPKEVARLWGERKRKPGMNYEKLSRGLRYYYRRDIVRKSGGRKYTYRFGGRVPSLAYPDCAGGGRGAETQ
Outline: as §1

[8] = molecular target: ETV1 (Homo sapiens, UniProt P50549 1-477)
Chain of ETV1 (P50549 whole entry): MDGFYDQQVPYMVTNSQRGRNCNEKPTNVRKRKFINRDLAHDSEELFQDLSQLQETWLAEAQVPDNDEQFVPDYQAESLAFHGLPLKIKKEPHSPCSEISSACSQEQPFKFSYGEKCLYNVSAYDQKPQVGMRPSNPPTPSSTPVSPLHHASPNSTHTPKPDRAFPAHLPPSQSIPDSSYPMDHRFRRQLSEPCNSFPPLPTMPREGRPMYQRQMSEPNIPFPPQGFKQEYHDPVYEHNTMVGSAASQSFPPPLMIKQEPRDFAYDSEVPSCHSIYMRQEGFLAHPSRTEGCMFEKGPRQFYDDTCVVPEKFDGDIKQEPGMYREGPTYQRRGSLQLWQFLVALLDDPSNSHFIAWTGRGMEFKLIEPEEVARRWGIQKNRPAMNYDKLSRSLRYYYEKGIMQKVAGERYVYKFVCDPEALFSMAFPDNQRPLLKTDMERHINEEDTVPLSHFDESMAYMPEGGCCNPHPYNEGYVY
Outline: as §1

[9] = molecular target: T6, ERF (Homo sapiens, UniProt P50548 1-548)
T6 sequence: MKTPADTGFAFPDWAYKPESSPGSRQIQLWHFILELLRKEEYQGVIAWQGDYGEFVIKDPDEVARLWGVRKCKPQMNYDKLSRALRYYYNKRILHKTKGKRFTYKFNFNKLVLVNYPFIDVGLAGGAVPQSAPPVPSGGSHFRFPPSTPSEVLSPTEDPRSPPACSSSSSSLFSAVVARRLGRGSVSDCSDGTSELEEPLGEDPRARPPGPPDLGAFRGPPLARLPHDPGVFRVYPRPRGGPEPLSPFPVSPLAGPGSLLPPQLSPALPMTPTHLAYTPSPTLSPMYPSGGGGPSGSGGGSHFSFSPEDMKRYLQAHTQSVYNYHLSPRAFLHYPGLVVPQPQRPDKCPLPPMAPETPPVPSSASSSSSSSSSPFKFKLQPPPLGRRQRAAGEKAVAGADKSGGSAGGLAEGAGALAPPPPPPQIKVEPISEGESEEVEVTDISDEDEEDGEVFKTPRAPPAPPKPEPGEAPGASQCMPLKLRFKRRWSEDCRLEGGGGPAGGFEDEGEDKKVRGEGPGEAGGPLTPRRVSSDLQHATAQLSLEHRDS
Outline: as §1

[10] = molecular target: T7, ETS2 (Homo sapiens, UniProt P15036 1-469)
T7 sequence: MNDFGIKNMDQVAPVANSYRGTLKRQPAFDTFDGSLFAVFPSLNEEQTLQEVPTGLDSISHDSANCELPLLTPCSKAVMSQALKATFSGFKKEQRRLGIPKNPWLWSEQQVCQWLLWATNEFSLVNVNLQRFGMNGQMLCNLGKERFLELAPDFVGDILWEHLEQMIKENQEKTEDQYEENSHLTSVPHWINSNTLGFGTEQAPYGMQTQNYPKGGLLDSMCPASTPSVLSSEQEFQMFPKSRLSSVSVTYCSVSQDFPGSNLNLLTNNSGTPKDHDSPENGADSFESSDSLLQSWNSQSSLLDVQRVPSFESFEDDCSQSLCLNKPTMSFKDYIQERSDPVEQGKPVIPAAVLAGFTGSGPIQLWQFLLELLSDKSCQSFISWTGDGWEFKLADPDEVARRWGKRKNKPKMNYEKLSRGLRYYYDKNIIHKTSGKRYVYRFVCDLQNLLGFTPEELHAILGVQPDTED
Outline: as §1

[11] = molecular target: T8, ETV7 (Homo sapiens, UniProt Q9Y603 1-341)
T8 sequence: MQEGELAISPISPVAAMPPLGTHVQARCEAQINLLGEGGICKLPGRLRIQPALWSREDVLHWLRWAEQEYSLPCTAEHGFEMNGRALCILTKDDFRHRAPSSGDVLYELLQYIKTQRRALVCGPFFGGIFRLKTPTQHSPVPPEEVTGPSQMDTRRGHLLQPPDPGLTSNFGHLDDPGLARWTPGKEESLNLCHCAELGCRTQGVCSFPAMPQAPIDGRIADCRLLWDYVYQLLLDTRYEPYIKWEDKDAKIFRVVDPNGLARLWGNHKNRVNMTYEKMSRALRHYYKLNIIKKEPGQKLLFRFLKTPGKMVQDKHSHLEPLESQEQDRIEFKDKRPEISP
Outline: as §1

[12] = molecular target: T9, ELF5 (Homo sapiens, UniProt Q9UKW6-2 1-255)
T9 sequence: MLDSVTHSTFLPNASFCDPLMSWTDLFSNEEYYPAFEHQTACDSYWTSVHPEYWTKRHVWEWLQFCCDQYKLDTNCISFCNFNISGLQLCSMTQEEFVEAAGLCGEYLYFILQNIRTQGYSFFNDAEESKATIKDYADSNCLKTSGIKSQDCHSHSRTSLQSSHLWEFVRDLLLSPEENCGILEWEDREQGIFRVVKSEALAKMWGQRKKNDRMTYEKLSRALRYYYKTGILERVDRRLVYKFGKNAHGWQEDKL
Outline: as §1

[13] = molecular target: T10, ETV3 (Homo sapiens, UniProt P41162-2 1-143)
T10 sequence: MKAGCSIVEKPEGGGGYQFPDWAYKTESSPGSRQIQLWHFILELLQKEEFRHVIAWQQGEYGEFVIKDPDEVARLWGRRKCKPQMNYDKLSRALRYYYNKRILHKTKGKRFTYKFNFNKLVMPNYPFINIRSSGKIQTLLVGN
Outline: as §1

[14] = molecular target: T11, ELK4 (Homo sapiens, UniProt P28324-2 1-405)
T11 sequence: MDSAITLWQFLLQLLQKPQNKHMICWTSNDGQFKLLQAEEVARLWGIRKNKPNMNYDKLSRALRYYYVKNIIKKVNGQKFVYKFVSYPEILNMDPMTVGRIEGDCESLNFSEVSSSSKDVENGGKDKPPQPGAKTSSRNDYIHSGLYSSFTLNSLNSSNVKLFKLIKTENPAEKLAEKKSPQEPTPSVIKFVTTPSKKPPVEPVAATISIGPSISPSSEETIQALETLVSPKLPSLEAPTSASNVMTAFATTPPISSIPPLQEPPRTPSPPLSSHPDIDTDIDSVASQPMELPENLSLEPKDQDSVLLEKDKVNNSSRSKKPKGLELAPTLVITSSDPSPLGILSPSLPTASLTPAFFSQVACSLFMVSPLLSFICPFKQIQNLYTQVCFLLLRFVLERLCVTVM
Outline: as §1

Sequence | binding signal [1] | binding signal [2] | binding signal [3] | binding signal [4] | binding signal [5] | binding signal [6] | binding signal [7] | binding signal [8] | binding signal [9] | binding signal [10] | binding signal [11] | binding signal [12] | binding signal [13] | binding signal [14]
ACCTGT | 1.05 fold enrichment (6-mer frequency, TF over GST control) | 1 fold enrichment (6-mer frequency, TF over GST control) | 1.01 fold enrichment (6-mer frequency, TF over GST control) | 1.12 fold enrichment (6-mer frequency, TF over GST control) | 1.06 fold enrichment (6-mer frequency, TF over GST control) | 1.06 fold enrichment (6-mer frequency, TF over GST control) | 1.04 fold enrichment (6-mer frequency, TF over GST control) | 1.02 fold enrichment (6-mer frequency, TF over GST control) | 1.08 fold enrichment (6-mer frequency, TF over GST control) | 1.04 fold enrichment (6-mer frequency, TF over GST control) | 1.07 fold enrichment (6-mer frequency, TF over GST control) | 1.04 fold enrichment (6-mer frequency, TF over GST control) | 1.13 fold enrichment (6-mer frequency, TF over GST control) | –
AGGGCC | – | – | – | – | 1.02 fold enrichment (6-mer frequency, TF over GST control) | – | – | – | – | – | – | – | – | 1.1 fold enrichment (6-mer frequency, TF over GST control)
